# Assay results: PubChem BioAssay AID651998 (The Scripps Research Institute Molecular Screening Center, 2013)
# Test system: LYPLA1
# Test: LYPLA1 enzyme kinetics with inhibitors – biochemical, substrate-based fluorescence, Ki, Km, late-stage follow-up (AID 651998)
# Settings: recombinant LYPLA1, resorufin acetate hydrolysis fluorescence, Ki from Cheng-Prusoff
smiles,measurement,value
O=C(CN1CCN(C(=O)c2ccco2)CC1)Nc1cc(C(F)(F)F)ccc1Cl,Ki,0.3 µM
